# About 14,000 (4.5%) of roughly 310,000 compounds showed an effect of 50% or more. Effects have a minus sign here. For the sample, strong results were picked, then their nearest neighbours and some compounds at random.
# Target: human ether-à-go-go-related gene (hERG) potassium channel (human, UniProt Q12809)
# Assay: primary screen, population patch clamp on CHO cells stably expressing hERG; higher = less effect of the substance
# 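Further: peak tail current of the secondary pulse compared with the same well before compound.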
# Chain of human ether-à-go-go-related gene (hERG) potassium channel (Q12809 whole entry, looked up): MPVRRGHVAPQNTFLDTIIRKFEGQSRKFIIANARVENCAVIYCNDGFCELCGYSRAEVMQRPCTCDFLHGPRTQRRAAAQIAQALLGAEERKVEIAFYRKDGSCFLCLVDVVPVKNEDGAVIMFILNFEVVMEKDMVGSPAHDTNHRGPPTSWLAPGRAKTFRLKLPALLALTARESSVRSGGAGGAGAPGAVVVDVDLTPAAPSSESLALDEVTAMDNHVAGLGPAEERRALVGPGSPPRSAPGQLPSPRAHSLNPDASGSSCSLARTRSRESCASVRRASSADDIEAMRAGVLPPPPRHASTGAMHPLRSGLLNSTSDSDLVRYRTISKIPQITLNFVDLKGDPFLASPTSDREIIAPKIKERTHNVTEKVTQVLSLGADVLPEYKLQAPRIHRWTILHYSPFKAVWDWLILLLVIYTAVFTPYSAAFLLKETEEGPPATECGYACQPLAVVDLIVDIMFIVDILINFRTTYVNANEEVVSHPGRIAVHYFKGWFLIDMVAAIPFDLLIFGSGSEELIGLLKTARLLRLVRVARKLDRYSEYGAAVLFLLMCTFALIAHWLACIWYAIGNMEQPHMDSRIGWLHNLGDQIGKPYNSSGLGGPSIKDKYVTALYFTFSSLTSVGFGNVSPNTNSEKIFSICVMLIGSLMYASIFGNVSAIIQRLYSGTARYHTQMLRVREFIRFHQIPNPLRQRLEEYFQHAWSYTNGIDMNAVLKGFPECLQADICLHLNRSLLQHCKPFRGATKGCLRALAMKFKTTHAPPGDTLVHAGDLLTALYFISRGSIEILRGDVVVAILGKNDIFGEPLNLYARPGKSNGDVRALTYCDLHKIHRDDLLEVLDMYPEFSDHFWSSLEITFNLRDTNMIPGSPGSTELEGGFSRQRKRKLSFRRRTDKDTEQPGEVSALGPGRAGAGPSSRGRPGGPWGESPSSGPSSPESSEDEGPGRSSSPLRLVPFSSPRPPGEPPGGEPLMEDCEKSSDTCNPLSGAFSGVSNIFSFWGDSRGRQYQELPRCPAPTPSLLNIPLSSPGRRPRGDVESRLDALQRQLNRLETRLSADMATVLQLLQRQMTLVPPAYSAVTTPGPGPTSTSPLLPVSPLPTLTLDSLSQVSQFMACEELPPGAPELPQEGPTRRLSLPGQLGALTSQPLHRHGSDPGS
row,Structure (SMILES),"hERG current change (%, negative = inhibition) at 10uM"
1,Clc1ccc(C(CCN2CCCC2)Cc2ccccc2)cc1 (centres unmarked),-62.7%
2,COc1ccc(NC(=O)CCc2nc3ccccc3s2)c(OC)c1,-0.68%
3,CNC(=O)c1sc(-c2cccnc2)nc1C,-34.7%
4,COc1ccc(S(=O)(=O)N(C)CC(=O)NCc2ccc3c(c2)OCO3)cc1,-8.31%
5,Cc1ccc2c(c1)NC(=O)C(CC(=O)NCCCN1CCCC1)O2 (centres unmarked),12.6%
6,Cc1nn(-c2ccc(Cl)cc2)c(N)c1C(O)(CSc1nccn1C)C(F)(F)F (centres unmarked),-22.9%
7,Cc1cc(=O)oc(C)c1C(=O)NCc1ccccc1,11.2%
8,Cc1nn(CC(=O)NCCCN2CC(C)CC(C)C2)c(=O)c2cccn12 (centres unmarked),12.9%
9,CC1CC1C(=O)OCC(=O)NNC(=O)c1ccc([N+](=O)[O-])cc1 (centres unmarked),-2.32%
10,C=CCNC(=O)/C(=C\c1ccc(OC)cc1)NC(=O)c1ccc([N+](=O)[O-])cc1,-77.1%
11,CCC(=O)Nc1cc(C(F)(F)F)ccc1N1CCOCC1,1.09%
12,O=C(N/N=C/c1ccc(O)c([N+](=O)[O-])c1)C1CC1(c1ccccc1)c1ccccc1 (centres unmarked),-50.7%
13,Cl.O=C(/C=C/c1ccc(Br)o1)NCCCN1CCOCC1,7.91%
14,O=C(c1cc(=O)[nH]c2ccccc12)N1CCN(c2ccccc2)CC1,2.12%
15,O=C(CSc1nnc2n(C3CCCCC3)c(=O)c3ccccc3n12)OC1CCCCC1,-4.92%
16,COc1ccc(NC(=O)C(=O)NNC(=O)C(C)Oc2ccc(Cl)cc2Cl)cc1 (centres unmarked),19%
17,O=C(CS(=O)(=O)c1c[nH]c2ccccc12)Nc1ccc(F)cc1,-21.8%
18,COc1ccc(CCC(C)NCc2ccc(F)cc2)cc1 (centres unmarked),-44.8%
19,CCCCN(CC)CCNC(=O)CN1C(=O)COc2ccc(S(=O)(=O)N3CCCC3)cc21,-3.34%
20,C/C(=N\NS(=O)(=O)c1cccc([N+](=O)[O-])c1)c1cc2ccccc2o1,-2.61%
21,N#Cc1nc(COc2ccc(Cl)cc2)oc1N1CCN(Cc2ccccc2)CC1,-1.08%
22,O=C(c1ccc(-n2ccnc2)cc1)N1CCCC(CO)(Cc2cccc(Cl)c2)C1 (centres unmarked),-60.4%
23,Cc1ccc(NC(=O)COc2ccccc2CNC(C)(C)CC(C)(C)C)cc1,-22.7%

row,Structure (SMILES),"hERG current change (%, negative = inhibition) at 10uM"
1,CC(C)c1ccc(NC(=O)CSc2nc(=O)n(CCCN3CCOCC3)c3c2CCCC3)cc1,-39.7%
2,Cc1ccc(OCC(=O)NNC(=O)CCc2ccccc2)c(Br)c1,10%
3,Cc1ccn2c(C(=O)N/N=C/c3ccc(CNC(=O)C(=O)Nc4ccc(C)c(C)c4)o3)c(C)nc2c1,-57%
4,O=c1[nH]c(=O)n(Cc2ccc(F)cc2)c(O)c1C=NCCCn1ccnc1,4.08%
5,COc1ccc(/C=C/C(=O)NC(=S)NNC(=O)c2c(-c3ccccc3)noc2C)cc1,11.4%
6,COc1cccc(S(=O)(=O)NC2CCN(C#N)C2)c1 (centres unmarked),9.23%
7,Cn1c(-[n+]2c(-c3ccccc3)cc(-c3ccccc3)cc2-c2ccccc2)nc2cc([N+](=O)[O-])ccc21.[I-],-12.2%
8,COc1ccc(C)cc1-n1nnnc1SCc1cc(=O)n2cc(C)ccc2n1,-51.1%
9,Cc1ccc(C(=O)N/C(=C\c2cccc([N+](=O)[O-])c2)C(=O)Nc2cccc(C(=O)O)c2)cc1,15.2%
10,Br.O=S(=O)(c1ccc(-c2csc(Nc3ccc(Br)cc3)n2)cc1)N1CCCC1,10.2%
11,Cc1nn(C)c(C)c1CN(Cc1nc(CCC(C)C)no1)C(C)C,13%
12,O=C(CCc1nc(-c2ccccc2F)no1)NCCN1CCc2ccccc2C1,-50.4%
13,Cc1ccc(C)c(C(=O)CSc2n[nH]c(-c3ccncc3)n2)c1,-0.0279%
14,O=C(O)C(=O)O.O=S(=O)(c1ccc(F)cc1)N1CCC(N2CCCCCC2)CC1,-26.3%
15,CCCN(CC(=O)Nc1ccccc1C)C(=O)CSc1ccccc1C,7.42%
16,COCCn1nnnc1C(c1ccc2ncccc2c1)N1CCN(c2ccccc2F)CC1 (centres unmarked),-19.4%
17,Cc1nc(CN(C)C(=O)c2ccccc2OC2CCN(S(C)(=O)=O)CC2)cs1,3.35%
18,Cc1cc(C)n2c(=S)[nH]nc2n1,19.6%
19,O=[N+]([O-])c1ccc(N2CCN(S(=O)(=O)c3cnc[nH]3)CC2)cc1,-59.8%
20,Cc1c(C(=O)N2CCCCC2)nn(-c2ccc(Cl)cc2)c(=O)c1C#N,-17.5%
21,CN(C)S(=O)(=O)c1cccc(-c2nn(-c3ccccc3)cc2/C=C(/C#N)C(=O)NCc2ccco2)c1,-26.9%
22,O=C(Nc1cccc2ccccc12)/C(=C/c1ccc([N+](=O)[O-])cc1)NC(=O)c1ccccc1,-55.6%
23,C[N+](C)(C)CCN(Cc1ccc(Cl)cc1)c1ccccn1.[I-],-14.4%

row,Structure (SMILES),"hERG current change (%, negative = inhibition) at 10uM"
1,Cl.Clc1c(OCCCn2ccnc2)ccc2ccccc12,-31.9%
2,CCOC(=O)C1CCN(C(=O)c2cc3c(OC)c(OC)c(OC)cc3[nH]2)CC1,15.5%
3,CC1N(C)c2cc(NC(=O)c3cccs3)c(P(=O)(Nc3ccc([N+](=O)[O-])cc3)N3CCOCC3)cc2C1(C)C (centres unmarked),12.2%
4,CC(C)=CCN1CCN(Cc2ccc(C)s2)CC1CCO (centres unmarked),-16.1%
5,O=C(C1CCC(CNS(=O)(=O)c2ccccc2)CC1)N1CCCCC1 (centres unmarked),-1.89%
6,O=C(CSc1nnc(Nc2ccccc2)s1)NCC1CCCO1 (centres unmarked),-1.51%
7,COC(=O)CSc1nc2cc(C)cc(C)c2cc1C#N,14.5%
8,Cc1c2cnn(CC(=O)NCCCN3CC(C)CC(C)C3)c(=O)c2c(C)n1Cc1ccccc1Cl (centres unmarked),-36.7%
9,COc1ccc(OC)c(S(=O)(=O)N(C)CC(=O)N2CCN(c3ccccc3F)CC2)c1,-6.63%
10,COc1cccc(Cn2c(=O)c3[nH]cnc3n(-c3ccccc3C)c2=O)c1,-1.8%
11,COC(=O)c1c(C(=O)OC)c2cc(C)ccn2c1Cl,-24.9%
12,COC(=O)c1ccc(N2CCN(S(=O)(=O)c3ccc(Br)cc3)CC2)c([N+](=O)[O-])c1,10.6%
13,CCN(CC1CCCN(CCc2cccc(OC)c2)C1)C(=O)c1ccc(COC)o1 (centres unmarked),-71%
14,Cc1ccc(S(=O)(=O)N2CCC(=O)N(CCOC(=O)Nc3cc(C)cc(C)c3)CC2)cc1,-40.7%
15,c1cc(CNCCc2ccc3c(c2)OCO3)ccn1,18.3%
16,COc1cccc(CN2CCNC(=O)C2CC(=O)O)c1OC (centres unmarked),11.4%
17,Cc1[nH]c(=O)[nH]c1C(=O)CCCCC(=O)OCC(=O)Nc1ccccn1,12.3%
18,Cn1c(CNC(=O)c2ccccc2)nnc1SCC(=O)N1CCN(c2ccccc2)CC1,1.77%
19,CC(=O)c1cc(Cc2csc(C(C)=O)c2)cs1,2.75%
20,Cn1c(=O)cc(OCC(=O)N2CCN(C3CCCCC3)CC2)c2ccccc21,-18.6%
21,CC(C)Oc1ccc(S(=O)(=O)N2CCOCC2)cc1NC(=O)CC1OC(=O)c2ccccc21 (centres unmarked),-25%
22,NC(=S)N/N=C1\c2ccccc2-c2c(C(=O)O)cccc21,12.7%
23,O=C(c1cccs1)N1CCN(CCc2ccccc2)CC1,-48.6%

row,Structure (SMILES),"hERG current change (%, negative = inhibition) at 10uM"
1,CC(=O)N1CCCc2cc(S(=O)(=O)N3CCCC(C(=O)Nc4ccccc4C)C3)ccc21 (centres unmarked),10.9%
2,CCCn1cc(SCC(=O)NCC2CCCO2)c2ccccc21 (centres unmarked),4.17%
3,CCOc1ccccc1OCC(=O)Nc1cc(S(=O)(=O)N2CCCCC2)ccc1N1CCN(CC)CC1,-71.5%
4,O=C(NC1CCCCC1)C(c1ccc(F)cc1)N(C(=O)c1csnn1)C1CCCC1 (centres unmarked),-7.88%
5,O=C(COC(=O)c1cccs1)Nc1cccc(Cl)c1,10.2%
6,Cc1ccc(CN2CCN(Cc3ccccc3)C(CCO)C2)s1 (centres unmarked),-62.8%
7,CCCn1c(SCC(=O)Nc2ccc(C(=O)Nc3ccccc3OC)cc2)n[nH]c1=O,11.9%
8,Cc1c(C(=O)N2CCCCC2)c(S(=O)(=O)N(C)Cc2ccccc2)c(C)n1C,2.66%
9,COc1cccc(N2CCN(C(=O)CCc3nnc4ccc(N5CCOCC5)nn34)CC2)c1,-7.05%
10,O=C(Nc1cccc(-c2nnc(-c3ccccc3)o2)c1)C1CCCO1 (centres unmarked),-66.5%
11,CCOC(=O)N1CCC(N2Cc3cccc(C(=O)N4CCN(C5CCCCC5)CC4)c3C2=O)CC1,-62.4%
12,Nc1nc(SCC(=O)NCc2ccco2)[nH]c(=O)c1-c1ccccc1,22.3%
13,CN(Cc1ccccc1)C(=O)COC(=O)C1CCN(S(=O)(=O)c2ccc(Cl)c(C(F)(F)F)c2)CC1,-15.8%
14,Cc1ccc(-n2c(SCC(=O)Nc3ccc4cn[nH]c4c3)nnc2-c2ccco2)cc1,-62.4%
15,Cc1cc(C(=O)OCC(=O)Nc2cccc(S(=O)(=O)N3CCOCC3)c2)c(C)o1,-19.6%
16,COCCc1ncc(CN2CCCC(C(=O)Nc3cccc(-c4cccc(C)c4)c3)C2)cn1 (centres unmarked),-56.6%
17,CCCn1c(=N)n(CC(O)c2ccc(C)cc2)c2ccccc21.Cl (centres unmarked),-65.6%
18,O=C(NC1=NCCS1)c1ccc(Cl)c(S(=O)(=O)N2CCCCC2)c1,-2.52%
19,O=C(NCCCN1CCOCC1)c1ccc(Br)cc1,-13.7%
20,O=C(c1cccs1)N1CCN(c2cccc(Cl)c2)CC1,-16.5%
